The panel holds about 83,000 compounds, 20% with a hit somewhere; the sample as a whole holds those more often.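 Activity criterion: percent growth below 10, measured after cells in 96-well plates were exposed to a single compound concentration for 48 hours.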 Values without a mark were called inactive. Calls of active or inactive are those of the source.

This assay has as its system HL-60(TB) leukemia. Kind of assay: NCI-60 one-dose screen, 48 h (100 = growth as untreated, 0 = no growth, -100 = all killed). To be noted: 10 µM unless noted.
On to `CC1NC(=O)NC1CCCCCC(=O)O` (centres undefined), for which the growth was 107%. To `CS(=O)(=O)Cc1cnc(C2OCCO2)s1` belongs 88.5%; to `CC(C)n1cc(C2=C(c3cccc4ccccc34)C(=O)NC2=O)c2cc(Br)ccc21`, 54.1%.

As to `Cn1c(=O)c2c(nc(NC3=NS(=O)(=O)c4ccccc43)n2Cc2ccccc2)n(C)c1=O`, the growth was 112%. Under `CCCCc1oc2ccccc2c1C(=O)c1ccc(O)cc1` stands 68%; under `O=C1Nc2ccccc2/C1=C/c1ccc[nH]1`, 103%. In the case of `CC1=C2[C@@H](CC1)[C@]1(C)O[C@@](c3ccccc3)(C[C@H]1OC(=O)CO)[C@H]2OC(=O)/C=C/c1ccccc1`, the growth was 88.5%.

Turning to `CSc1ncc(C)c(Nc2ccc(Cl)cc2)n1`, the growth was 112%. Under `COc1cc(-c2nc3cc(Cl)c(Cl)cc3[nH]2)ccc1OCC(=O)N=Nc1c(O)[nH]c2ccc(Cl)cc12` stands -32.7% (active). To `Cc1ccc(-c2cc(-c3cccnc3)[nH]c(=O)c2C#N)cc1` belongs 99%; to `COc1ccc(-c2cc(-c3ccc(Cl)cc3)nc(SCCCC(=O)NO)n2)cc1`, -22.9% (active).

Turning to `CC#CC(=O)N1CCC[C@H]1c1nc(-c2ccc(C(=O)Nc3ccccn3)cc2)c2c(N)nccn12`, the growth was 130%. To `Nc1ncnc2c1N=C(c1ccc(Cl)cc1)CC(c1cccc(Nc3ccnc4cc(Cl)ccc34)c1)N2` (centres undefined) belongs 55.3%; to `CCCCCCCCCCCC(=O)NCCC[N+](C)(C)CC(=O)[O-]`, 101%; to `O=CN/N=C/c1ccc(Cl)c([N+](=O)[O-])c1`, 11.1%.

As to `O=C1/C(=C\c2cn(CC(O)CN3CCCCC3)c3ccccc23)c2ccccc2N1c1c(Cl)cccc1Cl` (centres undefined), the growth is -36.5% (active). `CC(=O)OC(c1ccccc1)C1CCOC1=O` (centres undefined): the growth is 113%. Under `O=C(NCc1cccnc1)c1cc(-c2csc3c(=O)cc(N4CCOCC4)oc23)cc2c1OCCO2` stands -35.1% (active); under `CC/C=C\C[C@H](O)C/C=C1/C(=O)C=C[C@@]1(C)C/C=C\CCCC(=O)OC`, 98.9%; under `CCN(CC)CCN1CC(=O)Nc2cc(Cl)ccc21`, 98.9%.

With `COc1cc2c(c(O)c1Br)C(=O)c1c(O)cc(C[C@H](C)O)cc1[C@H]2[C@H]1c2cc(C[C@H](C)O)cc(O)c2C(=O)c2c1cc(OC)c(Br)c2O`, the growth is -28% (active). As to `COc1ccc2nc(-n3nc(C)cc3C)c(-n3nc(C)cc3C)nc2c1`, the growth is 104%. To `CCN(CC)CCCC(C)Nc1c2ccc(C)cc2nc2ccc(OC)cc12` (centres undefined) belongs 11.4%; to `O=C(O)CC1=CCCCC1`, 95.5%. Under `C/C=C(/C)C(=O)OC1C=C(CO)C(=O)C(OC(=O)C(C)(O)C(C)Cl)C1C(C)C` (centres undefined) stands -25.3% (active); under `Clc1ccc2c(NCCNc3nc(N4CCOCC4)nc4ccccc34)ccnc2c1`, -65.4% (active); under `O=C1c2cccnc2C(=O)c2c1c(C(=O)OCCN1CCOCC1)c1ccccn21`, -36.4% (active). To `C/C=C/C1OC23CCCCC2C(C#N)(C(=N)O3)C1(C#N)C#N` (centres undefined) belongs 106%; to `C[C@]12CC[C@@H]3c4ccc(O)c([N+](=O)[O-])c4CC[C@H]3[C@@H]1CC[C@@H]2NS(=O)(=O)c1cccc(Br)c1`, -5.66% (active); to `O=C1NC(=O)C2C(=O)NC(=O)C1C21CCc2ccccc21` (centres undefined), 117%.

For the molecule `COc1cc2oc3cc(=O)cc4oc(-c5ccccc5)cc(c2c2c1CCC(c1ccccc1)O2)c43` (centres undefined), the growth is 138%. Under `CC(=O)Nc1cc(F)cc(C(F)(F)F)c1Cl` stands 100%. Take `CC(c1ccccc1)N1C(=O)C(C2SC(=S)N(C(C)c3ccccc3)C2=O)SC1=S` (centres undefined): the growth is 78.2%.

Take `COc1ccc(/C=C/C(=O)c2cc3c(N)c(C(=O)Nc4ccccc4Cl)sc3nc2C)cc1`: the growth was 4.2% (active). To `CC(=O)c1cc(C(=O)c2ccc3c(c2)Sc2ccccc2N3)c2cc(C)ccn12` belongs 2.96% (active); to `N=C(N)c1ccc(-c2ccc(-c3cccs3)s2)s1`, -62% (active); to `O=C1NC(=C(Cl)Cl)/C(=N/S(=O)(=O)N2CCCCC2)N1`, -70.3% (active). Under `CCOc1nc(-c2ccccc2)cc2c(O)c(C(=O)NC(C)C)[nH]c(=O)c12` stands 168%; under `Cc1ccc(-c2csc(N(C(=O)N3CCN(c4cc5c(cc4F)c(=O)c(C(=O)O)cn5C4CC4)CC3)c3ccccc3)n2)cc1`, 1.91% (active).

Source of the values: PubChem BioAssay (NCI).
